From PubChem BioAssay (NCATS) come the findings set out here.

SMILES strings stand for the structures. Inconclusive results are not listed. The source made the active and inactive calls. Unless noted, calls follow the shape of the full dose curve.

Assay [1] has as its target Bile acid receptor (Homo sapiens) (UniProt Q96RI1). Briefly: qHTS assay for small molecule agonists of farnesoid X receptor signaling (AID 588527).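 Also: series mostly up to about 77 µM; 0% = vehicle basal and 100% = reference agonist.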 The following applies: HEK293T FXR-UAS-bla, beta-lactamase ratio, 16 h; activation: stronger effect = higher value. Put shortly:
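Quantitative HTS used FXR-UAS-bla HEK293T cells with 16 h compound incubation at 37 C. EC50 values came from concentration-response curves normalized to chenodeoxycholic acid.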
Background: In qHTS, concentration-response curves come from the screen itself.

Assay [2] addresses Peroxisome proliferator-activated receptor delta (Homo sapiens) (UniProt Q03181). The assay is described as follows: qHTS assay for small molecule agonists of peroxisome proliferator-activated receptor delta signaling (AID 588534).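 Also: 0% = DMSO basal wells and 100% = positive control agonist at 10 µM.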 An outline of the steps:
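Cell-based beta-lactamase reporter assay run in agonist mode: cells seeded and incubated 5 hrs at 37 C, compounds added and incubated 18 hrs at 37 C. CCF4 dye fluorescence read after 2 hrs at RT; EC50 and efficacy from Hill fits.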

A short description of assay [3]: qHTS assay for small molecule antagonists of peroxisome proliferator-activated receptor delta signaling (AID 588535).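 Also: cells co-treated with a PPAR-delta agonist as stimulator during compound exposure.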 Particulars: HEK293T PPARd-UAS-bla, beta-lactamase FRET ratio, 18 h; 460 nm channel. Put shortly:
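Cell-based beta-lactamase assay in antagonist mode: 4000 HEK293T PPAR-delta-UAS-bla cells per well, 5 hr preincubation then 18 hr compound incubation at 37 C. IC50 obtained by Hill equation fitting.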

The target in assay [4] is Vitamin D3 receptor (Homo sapiens) (UniProt P11473). The assay is described as follows: qHTS assay for small molecule antagonists of vitamin D receptor signaling (AID 588541).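 Also: receptor activated by calcitriol during compound treatment; series mostly up to about 77 µM; % is scaled to controls: 0 for no effect and ±100 for the full control effect.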 An outline of the steps:
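Antagonist-mode beta-lactamase reporter assay: HEK293T VDR-UAS-bla cells were exposed to titrated compound alongside 1-alpha,25-dihydroxyvitamin D3 at 3 nM final for 16 h. Values were normalized to the 50 nM agonist control and DMSO basal, with IC50 and efficacy from Hill equation fits.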

Assay [5] shares this target. Briefly: qHTS assay for small molecule agonists of vitamin D receptor signaling (AID 588543).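 Also: 0% = DMSO basal and 100% = reference agonist control.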 Put shortly: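 qHTS in agonist mode: compound titrations stimulate a VDR-driven β-lactamase reporter in HEK293T cells over 16 h at 37 °C. Response normalized to 50 nM 1α,25-dihydroxyvitamin D3 = 100%, DMSO = 0%; Hill fitting gives EC50 and maximal response.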
Assay [6] addresses Retinoic acid receptor RXR-alpha (Homo sapiens) (UniProt P19793). Briefly: qHTS assay for small molecule agonists of retinoid X receptor alpha signaling (AID 588544).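 Also: 0% = DMSO basal wells and 100% = reference agonist.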
Assay [7] is described as follows: qHTS assay for small molecule antagonists of retinoid X receptor alpha signaling (AID 588546; active = well fitted inhibition curve with a large enough effect in the signal ratio, with a control signal flat, not every such curve was filed as active; the % refers to the signal ratio;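 also: cells stimulated with 9-cis-retinoic acid as agonist; % is scaled to controls: 0 for no effect and ±100 for the full control effect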). The following applies: HEK293T RXRa-UAS-bla, beta-lactamase ratio, antagonist mode; measured here: W530 green channel, cytotoxicity proxy. An outline of the steps:
(§1)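 Beta-lactamase reporter inhibition, read as CCF4 fluorescence ratio (ex 405, em 460/530 nm) after 2 h at RT. HEK293T UAS-bla cells, 2500/well, were stimulated with 9-cis-RA at 500 or 100 nM final alongside test compound for 18 h at 37 C.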

Assay [8] concerns the target Thyroid hormone receptor beta (Homo sapiens) (UniProt P10828). The assay is described as follows: qHTS assay for small molecule antagonists of thyroid hormone receptor beta signaling (AID 588547; active = well fitted inhibition curve with a large enough effect in the signal ratio, with a control signal flat, not every such curve was filed as active; the % refers to the signal ratio;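 also: cells stimulated with 0.4 nM T3 agonist during compound exposure; series mostly up to about 77 µM; % is scaled to controls: 0 for no effect and ±100 for the full control effect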). Particulars: TR-UAS-bla HEK293, beta-lactamase ratio, antagonist mode, 18 h. Put shortly: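 Inhibition of T3-driven (0.4nM final) beta-lactamase reporter activity was measured over 0.59 nM to 92 uM compound after 18 h at 37 C. The cells were GripTite HEK293 TR-UAS-bla in charcoal/dextran-stripped serum, with CCF4 ratio read-out and IC50 from Hill fits.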

Assay [9] in a line: qHTS assay for small molecule activators of the p53 signaling pathway (AID 651743; active = well fitted activation curve with a large enough effect in the signal ratio, not every such curve was filed as active; the % refers to the signal ratio; also: series mostly up to about 92 µM; % of control where 0% means no effect). The following applies: HCT-116 p53RE-bla, beta-lactamase FRET ratio, 16 h; activation: stronger effect = higher value. An outline of the steps:
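Screen for p53 pathway agonists uses stably transfected p53RE-bla HCT-116 cells, 4,000 per well, treated 16 h at 37 C with compounds in DMSO.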

Assay [10] in a line: qHTS assay for small molecule activators of the nuclear factor-kappa B (NF-kB) signaling pathway (AID 651749; active = well fitted activation curve with a large enough effect in the signal ratio; the % refers to the signal ratio; also: series mostly up to about 77 µM; % of control where 0% means no effect). Particulars: NF-kB-bla ME-180 cells, beta-lactamase FRET ratio, 16 h; activation: stronger effect = higher value. An outline of the steps:
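Stably transfected ME-180 line; NF-kB response element upstream of beta-lactamase. Treatment: compound or DMSO, 16 hr. Detection: fluorescent FRET substrate.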

The nature of assay [11]: qHTS assay for environmental chemicals that activate the Aryl hydrocarbon Receptor (AhR) signaling pathway (AID 651777; active = well fitted curve in the direction sought with a large enough effect; an effect the other way counts as inactive or inconclusive; also: % of control where 0% means no effect; nearly all actives have a fitted effect of over 15% in size). Particulars: 1A2-DRE human hepatoma cells, luciferase, 24 h; activation: stronger effect = higher value. Put shortly:
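Luminescence (One-Glo, 30 min, room temperature) reports AhR-driven luciferase in stably transfected human hepatoma cells bearing DRE and CYP1A2 promoter. Cells (1,200/well) were treated with compound for 24 hr at 37 C in qHTS format.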

The target in assay [12] is Peroxisome proliferator-activated receptor alpha (Homo sapiens) (UniProt Q07869). The assay is described as follows: qHTS assay for small molecule agonists of the peroxisome proliferator-activated receptor alpha (PPARalpha) signaling pathway (AID 651778; active = well fitted curve in the direction sought with a large enough effect; an effect the other way counts as inactive or inconclusive; also: % of control where 0% means no effect). The following applies: PathHunter PPARalpha complementation, chemiluminescence, 6 h; max response: stronger effect = higher value. An outline of the steps:
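Chemiluminescence from complemented enzyme reported PPARalpha activation in cells after 6 hr of compound treatment at 37 C. The detection reagent was incubated for 60 min at room temperature, and compounds were scored as agonists.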

Assay [13] in a line: qHTS assay for small molecule agonists of the antioxidant response element (ARE) signaling pathway measured by Nrf2-dependant transcriptional activity (AID 720636; active = well fitted curve in the direction sought with a large enough effect in the repeat runs; an effect the other way counts as inactive or inconclusive; also: % of control where 0% means no effect). Put shortly:
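Nrf2-dependent transcription read as ONE-Glo luciferase signal from ARE-luc HepG2 reporter cells after 16 hr compound treatment at 37 C, 5% CO2, in assay medium with 1% dialyzed FBS.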

Assay [14] in a line: qHTS assay for small molecule agonists of the antioxidant response element (ARE) signaling pathway measured by Nrf2-dependant transcriptional activity - cell viability counter screen (AID 720653; active = well fitted curve in the direction sought with a large enough effect in the repeat runs; an effect the other way counts as inactive or inconclusive; also: % is scaled to controls: 0 for no effect and ±100 for the full control effect). The following applies: ARE-bla HepG2 viability, CellTiter-Glo ATP luminescence, 16 h; max response: stronger effect = lower value. Put shortly: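 Cytotoxicity counter screen: intracellular ATP quantified by CellTiter-Glo luminescence in the same ARE-bla HepG2 plates, after 16 h compound exposure and a 2 h beta-lactamase substrate step.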

Assay [15] in a line: qHTS assay for cell viability of the p53RE-bla HCT-116 cell line (AID 743292; active = well fitted curve in the direction sought with a large enough effect; an effect the other way counts as inactive or inconclusive; also: % is scaled to controls: 0 for no effect and ±100 for the full control effect; nearly all actives have a fitted effect of over 55% in size). An outline of the steps: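 ATP-based luminescent viability (CellTiter-Glo, 30 min RT) after 16 h compound treatment at 37 C of p53RE-bla HCT-116 cells, seeded at 4,000 cells/well and rested 5 h before dosing.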
Assay [16] concerns the target Bile acid receptor (Homo sapiens) (UniProt Q96RI1). Briefly: qHTS assay for small molecule antagonists of farnesoid X receptor signaling (AID 588526). Also: % is scaled to controls: 0 for no effect and ±100 for the full control effect. Put shortly:
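Beta-lactamase reporter antagonist mode: HEK293T FXR-UAS-bla cells, titrated compound, CDCA stimulation, 16 h 37 C, CCF4 dye 2 h RT. Data normalized to CDCA 50 uM and DMSO; Hill-fit IC50.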

Assay [17] deals with Glucocorticoid receptor (Homo sapiens) (UniProt P04150). Briefly: qHTS assay for small molecule agonists of glucocorticoid receptor signaling (AID 588532; active = well fitted curve in the direction sought with a large enough effect in the signal ratio, with a control signal flat; the % refers to the signal ratio;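 also: 100% = dexamethasone at 0.1 µM and 0% = DMSO only wells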). Particulars: HeLa MMTV-bla, beta-lactamase ratio, agonist, 18 h; activation: stronger effect = higher value, percent of dexamethasone control, DMSO zero. An outline of the steps: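 Using MMTV-bla HeLa cells in medium with 1% stripped FBS and 25 mM HEPES, compounds were titrated and incubated overnight-length (18 h). Beta-lactamase cleavage of CCF4 was quantified by dual-emission fluorescence.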
Chain of Glucocorticoid receptor (Homo sapiens) (P04150 whole entry, looked up): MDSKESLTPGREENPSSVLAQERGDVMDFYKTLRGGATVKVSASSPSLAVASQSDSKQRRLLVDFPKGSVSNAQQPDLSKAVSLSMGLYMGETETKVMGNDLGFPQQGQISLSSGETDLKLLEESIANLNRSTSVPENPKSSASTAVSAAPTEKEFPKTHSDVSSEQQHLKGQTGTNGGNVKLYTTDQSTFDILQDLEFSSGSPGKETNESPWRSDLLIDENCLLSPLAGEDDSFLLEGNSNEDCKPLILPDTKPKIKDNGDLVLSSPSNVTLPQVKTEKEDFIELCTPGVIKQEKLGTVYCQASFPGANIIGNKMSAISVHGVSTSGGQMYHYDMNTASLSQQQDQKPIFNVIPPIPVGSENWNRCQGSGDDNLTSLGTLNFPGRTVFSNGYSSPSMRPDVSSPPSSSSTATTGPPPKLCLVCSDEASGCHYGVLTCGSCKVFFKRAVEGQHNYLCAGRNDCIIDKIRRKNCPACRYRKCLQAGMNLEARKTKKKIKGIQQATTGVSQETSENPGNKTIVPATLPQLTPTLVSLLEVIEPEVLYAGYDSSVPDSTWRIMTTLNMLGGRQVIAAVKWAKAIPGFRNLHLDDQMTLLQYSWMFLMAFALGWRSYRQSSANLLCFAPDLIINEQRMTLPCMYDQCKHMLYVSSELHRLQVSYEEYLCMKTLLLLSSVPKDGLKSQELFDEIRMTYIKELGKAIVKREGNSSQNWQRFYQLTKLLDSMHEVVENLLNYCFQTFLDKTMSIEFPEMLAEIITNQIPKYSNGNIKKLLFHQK

The target of assay [18] is Thyroid hormone receptor beta (Homo sapiens) (UniProt P10828). The assay is described as follows: qHTS assay for small molecule agonists of thyroid hormone receptor beta signaling (AID 588545). An outline of the steps:
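Agonist activity was read as beta-lactamase CCF4 fluorescence (405 ex, 460/530 em), scaled between DMSO (0%) and 10 nM T3 (100%), then Hill-fitted for EC50 and efficacy. HEK 293 TR-UAS-bla cells in 2% charcoal/dextran FBS medium were exposed 18 h at 37 C.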

Assay [19] concerns the target Retinoic acid receptor RXR-alpha (Homo sapiens) (UniProt P19793). Briefly: qHTS assay for small molecule antagonists of retinoid X receptor alpha signaling (AID 588546).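 Also: cells stimulated with 9-cis-retinoic acid as agonist; % is scaled to controls: 0 for no effect and ±100 for the full control effect.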 Particulars: HEK293T RXRa-UAS-bla, beta-lactamase ratio, antagonist mode. Put shortly:
as §1

The nature of assay [20]: qHTS assay for cell viability of HEK293 cells (AID 743288; active = well fitted curve in the direction sought with a large enough effect; an effect the other way counts as inactive or inconclusive; also: % is scaled to controls: 0 for no effect and ±100 for the full control effect; nearly all actives have a fitted effect of over 50% in size). The following applies: ATP luminescence (CellTiter-Glo), 18 h; max response: stronger effect = lower value. Put shortly:
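The Tox21 protocol used parental HEK293 cells treated for 18 h at 37 C with compounds delivered by pintool; ATP-coupled luminescence after 30 min at room temperature gave viability.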

Chain of Bile acid receptor (Homo sapiens) (Q96RI1 whole entry, looked up): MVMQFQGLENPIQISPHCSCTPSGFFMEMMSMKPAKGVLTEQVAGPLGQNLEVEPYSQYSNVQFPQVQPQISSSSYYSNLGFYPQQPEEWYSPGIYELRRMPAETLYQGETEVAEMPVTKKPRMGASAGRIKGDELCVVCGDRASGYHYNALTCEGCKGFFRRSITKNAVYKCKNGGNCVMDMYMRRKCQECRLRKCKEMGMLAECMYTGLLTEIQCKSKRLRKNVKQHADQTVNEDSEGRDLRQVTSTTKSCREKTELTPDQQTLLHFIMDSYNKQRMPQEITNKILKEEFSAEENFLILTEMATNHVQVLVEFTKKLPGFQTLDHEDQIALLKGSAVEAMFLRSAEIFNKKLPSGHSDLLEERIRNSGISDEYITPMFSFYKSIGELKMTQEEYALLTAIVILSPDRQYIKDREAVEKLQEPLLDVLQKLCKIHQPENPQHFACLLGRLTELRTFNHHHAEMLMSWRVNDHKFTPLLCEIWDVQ
Chain of Peroxisome proliferator-activated receptor delta (Homo sapiens) (Q03181 whole entry, looked up): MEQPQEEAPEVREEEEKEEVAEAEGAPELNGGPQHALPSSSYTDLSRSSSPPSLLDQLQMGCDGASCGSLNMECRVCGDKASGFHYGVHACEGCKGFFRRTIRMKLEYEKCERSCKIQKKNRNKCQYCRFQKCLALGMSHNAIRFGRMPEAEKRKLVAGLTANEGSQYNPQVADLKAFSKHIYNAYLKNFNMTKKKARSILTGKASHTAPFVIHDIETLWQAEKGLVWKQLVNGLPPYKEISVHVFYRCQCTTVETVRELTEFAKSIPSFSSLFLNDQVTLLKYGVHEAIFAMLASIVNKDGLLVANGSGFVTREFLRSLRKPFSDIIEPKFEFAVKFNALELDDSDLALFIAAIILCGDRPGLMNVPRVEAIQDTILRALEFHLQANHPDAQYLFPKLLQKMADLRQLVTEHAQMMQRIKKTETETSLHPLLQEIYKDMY
Chain of Vitamin D3 receptor (Homo sapiens) (P11473 whole entry, looked up): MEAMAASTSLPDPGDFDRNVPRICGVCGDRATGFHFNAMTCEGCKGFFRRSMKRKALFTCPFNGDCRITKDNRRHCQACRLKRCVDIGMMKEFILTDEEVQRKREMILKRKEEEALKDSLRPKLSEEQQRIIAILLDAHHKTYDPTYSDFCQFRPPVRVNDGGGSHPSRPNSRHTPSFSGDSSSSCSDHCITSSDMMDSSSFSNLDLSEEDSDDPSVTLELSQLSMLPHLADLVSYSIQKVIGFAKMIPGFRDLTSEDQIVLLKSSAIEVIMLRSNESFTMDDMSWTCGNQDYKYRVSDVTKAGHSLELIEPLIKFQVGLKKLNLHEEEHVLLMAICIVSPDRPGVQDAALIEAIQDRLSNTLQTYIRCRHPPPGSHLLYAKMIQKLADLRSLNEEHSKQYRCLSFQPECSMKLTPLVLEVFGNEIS
Chain of Peroxisome proliferator-activated receptor alpha (Homo sapiens) (Q07869 whole entry, looked up): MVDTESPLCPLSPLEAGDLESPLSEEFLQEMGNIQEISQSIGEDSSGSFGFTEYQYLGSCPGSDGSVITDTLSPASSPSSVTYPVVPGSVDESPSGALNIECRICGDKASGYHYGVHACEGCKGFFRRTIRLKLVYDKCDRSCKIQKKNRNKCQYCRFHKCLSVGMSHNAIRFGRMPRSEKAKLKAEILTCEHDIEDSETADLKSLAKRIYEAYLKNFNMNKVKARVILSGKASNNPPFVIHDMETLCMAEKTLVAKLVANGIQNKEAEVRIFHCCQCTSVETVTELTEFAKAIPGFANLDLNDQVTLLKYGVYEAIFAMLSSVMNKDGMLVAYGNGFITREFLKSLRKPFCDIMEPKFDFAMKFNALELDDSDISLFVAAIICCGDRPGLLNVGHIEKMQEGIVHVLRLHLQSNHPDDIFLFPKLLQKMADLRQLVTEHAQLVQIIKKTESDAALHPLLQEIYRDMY
Chain of Retinoic acid receptor RXR-alpha (Homo sapiens) (P19793 whole entry, looked up): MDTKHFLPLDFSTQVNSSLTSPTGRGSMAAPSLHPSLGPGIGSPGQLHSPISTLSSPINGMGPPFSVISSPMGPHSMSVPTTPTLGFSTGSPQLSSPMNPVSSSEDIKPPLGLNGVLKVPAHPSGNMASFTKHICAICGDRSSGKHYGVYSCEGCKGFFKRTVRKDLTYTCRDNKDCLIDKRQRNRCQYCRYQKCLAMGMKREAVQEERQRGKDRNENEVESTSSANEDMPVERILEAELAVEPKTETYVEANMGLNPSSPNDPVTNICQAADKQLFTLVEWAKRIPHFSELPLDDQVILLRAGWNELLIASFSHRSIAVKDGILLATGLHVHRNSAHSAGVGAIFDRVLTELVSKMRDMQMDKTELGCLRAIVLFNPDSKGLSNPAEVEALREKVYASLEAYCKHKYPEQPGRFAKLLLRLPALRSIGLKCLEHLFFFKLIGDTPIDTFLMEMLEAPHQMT
Chain of Thyroid hormone receptor beta (Homo sapiens) (P10828 whole entry, looked up): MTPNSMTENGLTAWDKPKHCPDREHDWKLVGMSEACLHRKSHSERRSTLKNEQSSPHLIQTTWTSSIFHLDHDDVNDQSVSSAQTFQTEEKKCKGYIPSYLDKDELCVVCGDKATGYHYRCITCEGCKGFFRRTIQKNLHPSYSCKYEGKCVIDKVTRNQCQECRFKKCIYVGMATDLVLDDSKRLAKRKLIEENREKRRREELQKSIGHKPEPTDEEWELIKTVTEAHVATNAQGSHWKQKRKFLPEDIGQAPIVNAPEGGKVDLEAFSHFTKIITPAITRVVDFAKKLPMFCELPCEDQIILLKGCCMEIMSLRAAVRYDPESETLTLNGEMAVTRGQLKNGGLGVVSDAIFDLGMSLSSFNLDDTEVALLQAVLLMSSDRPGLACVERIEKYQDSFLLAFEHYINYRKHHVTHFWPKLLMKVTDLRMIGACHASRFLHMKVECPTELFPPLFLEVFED

In the case of `CC1(C)C(C(=O)OC(C#N)c2cccc(Oc3ccccc3)c2)C1(C)C` (stereo not drawn), the activation was 5.5% (inactive) in assay [1], -5.39% (inactive) in [9], 2.53% (inactive) in assay [10] and -0.509% (inactive) in assay [11]. In addition, the outcome in assay [2] and in [5] was inactive. Also, the max response was 27.8% in [3], -18.6% in assay [7], -0.276% (inactive) in [12] and -19.4% (inactive) in [14]. Further, the Potency result in [4], in [6], in [13] and in assay [15] was “inactive” throughout. The activity change % (negative = inhibition) in assay [8] is 2.17% (inactive).

Turning to `COc1cc(OC)nc(NC(=O)NS(=O)(=O)c2ncccc2C(F)(F)F)n1`, the Potency result in assay [16], in assay [4], in [6], in [18], in assay [13] and in assay [15] was “inactive” each time. In addition, the activation in assay [17] is -18.1% (inactive); in [9], -1.26% (inactive); in assay [10], -0.0953% (inactive); in assay [11], 1.17% (inactive). For the same molecule, in assay [2], the outcome was inactive. For the same molecule, the max response was -12.7% in [3]; -9.13% in assay [7]; 2.48% (inactive) in [19]; -1.83% (inactive) in [12]; -1.73% (inactive) in assay [14]; -6.81% (inactive) in assay [20].

Take `C=C(C)C(=O)OCC(CC)CCCC` (stereo not drawn): in assay [17], the activation is -12.2% (inactive). Moreover, the Potency entry in [4], in assay [6], in [18], in assay [13] and in assay [15] was “inactive” each time. Moreover, the max response is -12.9% in [7]; -2.17% (inactive) in [19]; 5.11% (inactive) in assay [12]; -12.5% (inactive) in assay [14]; 2.46% (inactive) in assay [20]. In assay [8], the activity change % (negative = inhibition) is 10.1% (inactive).

Turning to `C=CCOC(=O)C(C)(C)OC(=O)c1cc(-n2c(=O)cc(C(F)(F)F)n(C)c2=O)ccc1Cl`, the values for the activation in assay [17] and in [9] were -1.05% (inactive) and 4.39% (inactive), respectively. The result in assay [2] and in assay [5] was inactive. For the same molecule, the max response is 15.1% in assay [3]; -18.1% in assay [7]; 23.7% (inactive) in assay [19]; 2.63% (inactive) in assay [12]; -16.6% (inactive) in assay [14]; -6.91% (inactive) in [20]. The Potency result in assay [6], in assay [18] and in [13] was “inactive” each time. Besides, the activity change % (negative = inhibition) in assay [8] was -9.78% (inactive).

Consider `O=C(NC(=O)c1c(F)cccc1F)Nc1cc(Cl)c(OC(F)(F)C(F)C(F)(F)F)c(Cl)c1F` (stereo not drawn), for which the Potency result in [16], in [6], in [18] and in assay [15] was “inactive” each time. Further, the activation is 3.38% (inactive) in [1], 2.49% (inactive) in assay [9], 4.04% (inactive) in [10] and 6.63% (inactive) in assay [11]. The molecule was classed as inactive in assay [2] and in assay [5]. Moreover, the max response in [3] is 39.8%; in [7], -6.84%; in assay [19], 4.34% (inactive); in [12], 6.43% (inactive); in assay [14], -22% (inactive); in [20] it was -24.3% (inactive). In addition, the activity change % (negative = inhibition) in [8] was 12.6% (inactive).

For `CC1(C)CCC(Cc2ccc(Cl)cc2)C1(O)Cn1cncn1` (stereo not drawn), the activation in assay [1] was 4.35% (inactive); in [10], -0.913% (inactive); in assay [11] it was -1.24% (inactive). In addition, the molecule was classed as inactive in assay [2] and in assay [5]. The Potency result in assay [4], in [6], in assay [18], in assay [13] and in assay [15] was “inactive” in each case. For the same molecule, the max response in assay [7] is -14.2%; in assay [14], -10.5% (inactive); in assay [20] it was -17.8% (inactive).
